Tb PFK inh – inhibitors of T. brucei phosphofructokinase | T. brucei PFK, ADP-Glo luminescence | Potency, µM (doses to about 57.5 µM), for inactives: at the top dose activity, negative = inhibition, usual class: inhibitors | 330,000 tested, 0.17% active | AID 485367;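 note: potency is the fitted concentration of half-maximal effect; 0% = uninhibited 1x PFK enzyme wells and -100% = no-enzyme wells; nearly all actives have a fitted effect of over 60% in size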
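In TEA buffer at pH 8.0 with 5 mM MgCl2, enzyme (1.25 nM) converted F6P (0.5 mM) and ATP (0.1 mM) for 45 min at room temperature. ADP product was read by luciferase luminescence.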
PI4K2A inh – inhibitors of human PI4K2A | purified PI4K2A, ADP-Glo luminescence, 1 h; active compounds read low | Q9BTU6 | AID 1346378 | 420,000 tested, 0.13% active | activity change, negative = inhibition, % at 76.9 µM; in the data active = activity change below about -50%; inconclusive = mostly about -30% to -49%;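 note: -100% = wells without enzyme as full effect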
Target sequence (Q9BTU6 whole entry, looked up): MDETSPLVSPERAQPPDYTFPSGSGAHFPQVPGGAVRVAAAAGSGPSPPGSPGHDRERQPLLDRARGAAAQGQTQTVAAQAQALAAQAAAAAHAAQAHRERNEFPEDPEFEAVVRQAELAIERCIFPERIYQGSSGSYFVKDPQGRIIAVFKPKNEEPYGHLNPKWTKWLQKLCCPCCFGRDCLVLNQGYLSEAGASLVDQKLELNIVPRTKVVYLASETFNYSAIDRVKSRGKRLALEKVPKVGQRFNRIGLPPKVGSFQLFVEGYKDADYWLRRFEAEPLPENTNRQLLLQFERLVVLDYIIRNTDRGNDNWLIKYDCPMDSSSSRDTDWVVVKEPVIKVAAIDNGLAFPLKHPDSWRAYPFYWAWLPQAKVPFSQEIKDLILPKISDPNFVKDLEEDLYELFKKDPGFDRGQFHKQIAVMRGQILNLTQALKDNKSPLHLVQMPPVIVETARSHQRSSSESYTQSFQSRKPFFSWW
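ADP-Glo luminescence measured ADP generated by PI4K2A enzyme (4 ug/mL before mixing) with 1.2 mM PI substrate (pre-mix) and 300 microM ATP (pre-mix). Tris pH7.5 buffer with MgCl2, Triton X-100; 1 h reaction at ambient temperature.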
Tb PGK inh – blocks T. brucei phosphoglycerate kinase | P07378 | PGK/GAPDH coupled, Kinase-Glo luminescence, 60 min | Potency, µM (highest dose often 57.5 µM), without a hit: at the top dose activity change, negative = inhibition, actives largely listed as inhibitors | 380,000 tested, 0.043% active | AID 602233; note: potency is the fitted concentration of half-maximal effect; nearly all actives have a fitted effect of over 60% in size
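Recombinant glycosomal PGK reaction used 1,3-bisphosphoglycerate generated in-well by GAPDH (100nM final) in 100mM TEA pH 7.6, 5mM MgCl2, 0.01% Tween-20. After 60 minutes at room temperature, ATP was read by Kinase-Glo Plus luminescence end-point.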
Pin1 inhibitor – blocks the human prolyl isomerase Pin1; Potency, µM (series often up to 115 µM), for the others: at the top dose activity, negative = inhibition, actives largely listed as inhibitors; 390,000 tested, 0.009% active; Pin1 FP peptide displacement, HiFluor488, 10 min; active = well fitted inhibition curve with a large enough effect in the polarisation, with a control signal flat, not every such curve was filed as active; inconclusive = small, poorly fitted or top-dose-only effect, or effect the other way, or a change in a side signal; inactive = no such curve, though single readings can be large or run the other way; the % refers to the polarisation; note: potency is the fitted concentration of half-maximal effect
PI5P4Ka inh – PI5P4K alpha (human) kinase inhibition. max response, %. P48426. 330,000 tested, 1.2% active. PI5P4Kalpha enzyme, ADP-Glo luminescence, 60 min; active compounds read low; active = max response of -50% or lower; inconclusive = between -30% and -50%; inactive = -30% or higher; note: value at the top dose of about 77 µM
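Single end-point luminescence (ADP-Glo) quantified ADP from PI5P4Kalpha turnover; ATP 5 microM final, 1 h at RT, 0.1% CHAPS and 0.28 mM EGTA in HEPES pH 7.4.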
Starred values were filed as active, the others as inactive; i = inactive; ? = inconclusive; . = not tested or not shown. This is one part of a sample in which hits are shown more often than they occur. Unless noted, calls come from the whole dose curve; as a rule, active = well fitted curve in the direction sought with a large enough effect; inconclusive = small, poorly fitted or top-dose-only effect, or another doubt; inactive = no such curve, though single readings can be large; an effect the other way counts as inactive or inconclusive. Unless noted, % is set by controls: 0 for no effect and ±100 for the full control effect.

SMILES	Tb PFK inh	PI4K2A inh	Tb PGK inh	Pin1 inhibitor	PI5P4Ka inh
COC(=O)[C@@H]1N=C(c2ccc(OC)cc2)O[C@]12C(=O)N(Cc1ccc(OC)cc1)c1ccccc12	.	-3	.	.	11
O=C(N/N=C/c1c(O)n(Cc2ccc(F)cc2)c(=O)[nH]c1=O)c1ccccc1O	4%	1	5%	5%	-63*
CCOC(=O)C1=C(N)Oc2cc(C)oc(=O)c2C12C(=O)N1c3c(cccc32)C(C)CC1(C)C (configuration not stated)	.	1	i	8%	.
Cc1cc(C)cc(OCCOc2cccc(C=C3C(=O)NC(=O)NC3=O)c2)c1	2%	-28	-7%	11%	-51*
COc1ccc(N2C(=O)/C(=C/C=C/c3ccccc3[N+](=O)[O-])C(=O)NC2=S)cc1	26%	-23	-9%	.	-91*
O=C(O)c1cccc2c1NC(C(=O)O)C1CC(Sc3ccccc3[N+](=O)[O-])C(Cl)C21 (configuration not stated)	?	-23	11µM*	.	-67*
O=C1NC(=O)N(c2cccc(Cl)c2)C(=O)/C1=C\c1ccc(Sc2nc3ccccc3[nH]2)o1	-19%	?	?	?	-74*
O=C1NC(=O)N(CCNc2ncc(C(F)(F)F)cc2Cl)C(=O)C1/C=N/OCc1c(F)cccc1Cl (configuration not stated)	0%	1	3%	7%	-1
O=[N+]([O-])c1cccc(CCl)c1	0%	-4	4%	-5%	2
CCN(CC)C(=O)c1c(C)[nH]c(=S)c(C#N)c1-c1ccco1	-3%	-2	3%	17%	-96*
COc1ccccc1C=C1C(=O)NC(=S)NC1=O	.	-10	-8%	-9%	-86*
COC(=O)C1=C(c2ccc(F)cc2F)C[C@@H]2CC[C@H]1N2C(=O)NC1CCCCC1	3%	5	-5%	-1%	0
COc1ccc(NC(=O)CN2CC=C(c3ccccc3)CC2)cc1S(=O)(=O)N1CCOCC1	1%	0	-4%	38%	0
COc1ccc(-n2nnnc2C(c2ccnc3ccccc23)N2CCC3(CC2)C(=O)NCN3c2ccccc2)cc1 (configuration not stated)	.	0	.	.	-4
O=c1[nH]c(=S)[nH]c(O)c1N=Nc1ccc(S(=O)(=O)N2CCc3ccccc32)cc1	0%	-3	i	75%	-58*
Cc1ccc(-c2nc(N3CCOCC3)s[n+]2-c2ccccc2)cc1	-2%	-2	-12%	0%	-69*
CCOP(=S)(OCC)Oc1cc(C)nc(C(C)C)n1	.	5	-4%	-5%	-1
COc1ccc(OCC(=O)N2CCN(Cc3ccc4c(c3)OCO4)CC2)cc1	7%	-3	3%	-4%	7
Cc1cccc(OCCn2cccc2/C=C2/C(=O)NC(=O)N(Cc3ccco3)C2=O)c1	-5%	-21	-10%	8%	-57*
CCC(=NCc1ccco1)c1c(O)n(-c2ccc(Cl)cc2)c(=O)[nH]c1=O	-4%	-6	-7%	28%	4
O=c1[nH]cc(N(CCCl)CCCl)c(=O)[nH]1	.	-67*	.	.	.
COCCNC(=O)Cn1cc(/C=C2\C(=O)NC(=O)N(c3ccccc3F)C2=O)c2ccccc21	21%	0	-1%	15%	2
COc1cc(CN2CCN(C(=O)Cc3ccccc3)CC2)cc(OC)c1OC	0%	13	-2%	5%	1
COC(=O)C1=C(c2ccc(C(C)=O)cc2)C[C@@H]2CC[C@H]1N2C(=O)NCc1ccco1	-3%	0	-4%	?	-5
NC(=O)C1CCN(/C=C2\C(=O)NC(=O)N(Cc3ccco3)C2=O)CC1	-7%	-6	?	8%	-61*
SMILES	Tb PFK inh	PI4K2A inh	Tb PGK inh	Pin1 inhibitor	PI5P4Ka inh
CC(C)c1ccc(NC(=O)CSc2nnc(OC(=O)N(C)C)n2C2CC2)cc1	-4%	0	-1%	1%	3
Cc1cccc(OCC(=O)N2CCN(Cc3ccc([N+](=O)[O-])cc3)CC2)c1	-1%	2	-7%	-11%	-1
CCCc1cc(=O)oc2cc(OCC(=O)N3CCN(Cc4ccc5c(c4)OCO5)CC3)ccc12	4%	-1	-6%	1%	-2
O=C1NC(=O)C(=Cc2ccc(Oc3ccc([N+](=O)[O-])cc3)cc2)C(=O)N1	1%	-10	-3%	-4%	-58*
O=C1NC(=S)NC(=O)C1=Cc1ccc2c(c1)CCN2CCCCl	-15%	?	?	.	-92*
COC(=O)C1=Nc2ccccc2/C1=C\c1c(O)n(C)c(=O)n(C)c1=O	10%	-2	2%	25%	-70*
CCN(CC)c1ccc(/C=C2/C(=O)NC(=O)N(Cc3ccco3)C2=O)cc1	-2%	?	-6%	?	-73*
